Source: PubChem BioAssay (NCATS)
Records with an inconclusive call do not appear. Activity calls are given as the source filed them. Calls follow the shape of the dose curve; as a rule, active = well fitted curve in the direction sought with a large enough effect; inconclusive = small, poorly fitted or top-dose-only effect, or another doubt; inactive = no such curve, though single readings can be large; an effect the other way counts as inactive or inconclusive.

Experiments:
CRL-7250 = normal cell line; test: Cytotoxic Profiling of Annotated Libraries Using Quantitative High-Throughput Screening (AID 1296008); conditions: Five cell lines viability, CellTiter-Glo ATP luminescence, 48-72 h; max response: hits give low values; also: nearly all actives have a fitted effect of over 60% in size; as to max response: % is scaled to controls: 0 for no effect and ±100 for the full control effect
Summary of the method: (§1)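 Compounds were pin-transferred onto cells and incubated 48 or 72 hr at 37 degree Celsius, 95% humidity. CellTiter-Glo was added, plates sat 10 min at room temperature, then ATP-coupled luminescence was imaged as the viability read-out.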

HEK293 = test: as above; conditions: Five cell lines viability, CellTiter-Glo ATP luminescence, 48-72 h; max response: hits give low values
Summary of the method: as §1

HaCat [1] = test: as above; conditions: Five cell lines viability, CellTiter-Glo ATP luminescence, 48-72 h; max response: hits give low values
Summary of the method: as §1

KB-3-1 = test: as above; conditions: Five cell lines viability, CellTiter-Glo ATP luminescence, 48-72 h; max response: hits give low values
Summary of the method: as §1

NIH3T3 = test: as above; conditions: Five cell lines viability, CellTiter-Glo ATP luminescence, 48-72 h; max response: hits give low values
Summary of the method: as §1

HACAT [2] = test: qHTS assay to identify novel small-molecules to repurpose for Merkel cell carcinoma treatment (AID 1296009); conditions: MCC and control cell lines, CellTiter-Glo viability, 72 h; at 44.8 µM (top of the series) unless noted; also: nearly all actives have a fitted effect of over 60% in size
Summary of the method: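 Luminescence from CellTiter-Glo, read 10 min after addition at room temperature, reported viability following a 72 hr, 37 degree celsius treatment with NPC or MIPE compounds in titration; values normalized to plate controls.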

C33A = test: Primary qHTS to identify gynecologic anti-cancer compounds using libraries of approved drugs and bioactive compounds (AID 1345084); conditions: Gynecologic cancer cell panel viability, ATPlite luminescence, 48 h; series mostly up to 57.5 µM; also: % is scaled to controls: 0 for no effect and ±100 for the full control effect; nearly all actives have a fitted effect of over 55% in size
Summary of the method: (§2)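 Cells, 1,000 per well, were allowed to settle for 16 h at 37 C before compound addition. Five concentrations were tested for 48 h, and viability was read by ATPlite luminescence after 15 min at room temperature.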

CAOV3 = test: as above; conditions: Gynecologic cancer cell panel viability, ATPlite luminescence, 48 h; series mostly up to 57.5 µM
Summary of the method: as §2

CASKI = test: as above; conditions: Gynecologic cancer cell panel viability, ATPlite luminescence, 48 h; series mostly up to 57.5 µM
Summary of the method: as §2

Es-2 = test: as above; conditions: Gynecologic cancer cell panel viability, ATPlite luminescence, 48 h; series mostly up to 57.5 µM
Summary of the method: as §2

HeLa = test: as above; conditions: Gynecologic cancer cell panel viability, ATPlite luminescence, 48 h; series mostly up to 57.5 µM
Summary of the method: as §2

Hek293T = test: as above; conditions: Gynecologic cancer cell panel viability, ATPlite luminescence, 48 h, control line for the selectivity index; series mostly up to 57.5 µM
Summary of the method: as §2

JEG-3 = test: as above; conditions: Gynecologic cancer cell panel viability, ATPlite luminescence, 48 h; series mostly up to 57.5 µM
Summary of the method: as §2

OV90 = test: as above; conditions: Gynecologic cancer cell panel viability, ATPlite luminescence, 48 h; series mostly up to 57.5 µM
Summary of the method: as §2

O=C(NCC(=O)N1CCCC1)Nc1ccc2ccccc2c1
inactive: max response (CRL-7250) 3.04% | max response (HEK293) 2.51% | outcome (HaCat [1]) | outcome (KB-3-1) | max response (NIH3T3) -1.06% | outcome (HACAT [2]) | Potency (C33A) | Potency (CAOV3) | outcome (CASKI) | Potency (Es-2) | Potency (HeLa) | Potency (Hek293T) | Potency (JEG-3) | Potency (OV90)

COC(O)(CC(C)C)C1Oc2cc(C)[nH]c(=O)c2O1 (stereo not drawn)
inactive: outcome (CRL-7250) | max response (HEK293) 0.893% | outcome (HaCat [1]) | max response (KB-3-1) 6.46% | max response (NIH3T3) 3.8% | outcome (HACAT [2]) | Potency (C33A) | Potency (CAOV3) | outcome (CASKI) | Potency (Es-2) | Potency (HeLa) | Potency (Hek293T) | Potency (JEG-3) | Potency (OV90)

CC1=CCC[C@@H]2[C@@](C)(CCc3ccoc3)[C@H](C(=O)O)CC[C@@]12C
inactive: max response (CRL-7250) -0.266% | max response (HEK293) -0.612% | outcome (HaCat [1]) | max response (KB-3-1) -0.465% | max response (NIH3T3) -9.18% | outcome (HACAT [2]) | Potency (C33A) | Potency (CAOV3) | outcome (CASKI) | Potency (Es-2) | Potency (HeLa) | Potency (Hek293T) | Potency (JEG-3) | Potency (OV90)

C[C@@H]1O[C@@H](OC2C(CO)OC(OCC3OC(OC(=O)[C@]45CCC(C)(C)CC4C4=CCC6[C@@]7(C)CC[C@@H](O)[C@](C)(C(=O)O)C7CC[C@@]6(C)[C@]4(C)CC5)C(O)C(O)C3O)C(O)C2O)[C@H](O)[C@H](O)[C@H]1O (stereo partly drawn)
inactive: outcome (CRL-7250) | max response (HEK293) 2.84% | outcome (HaCat [1]) | max response (KB-3-1) -3.25% | max response (NIH3T3) -0.476% | outcome (HACAT [2]) inactive [at 9.27 µM] | activity change, negative = cytotoxicity (C33A) 1.71% [at 11.6 µM] | activity change, negative = cytotoxicity (CAOV3) 16.7% [at 11.6 µM] | activity change, negative = cytotoxicity (CASKI) -0.233% [at 11.6 µM] | activity change, negative = cytotoxicity (Es-2) -9.93% [at 11.6 µM] | activity change, negative = cytotoxicity (HeLa) 4.67% [at 11.6 µM] | activity change, negative = cytotoxicity (Hek293T) 5.6% [at 11.6 µM] | activity change, negative = cytotoxicity (JEG-3) 7.96% [at 11.6 µM] | activity change, negative = cytotoxicity (OV90) 8.36% [at 11.6 µM]

OC[C@@]1(O)CO[C@H](OC[C@H]2O[C@@H](OCCc3ccccc3)[C@H](O)[C@@H](O)[C@@H]2O)[C@@H]1O
inactive: max response (CRL-7250) -3.48% | max response (HEK293) -5.84% | outcome (HaCat [1]) | max response (KB-3-1) -0.728% | max response (NIH3T3) 5% | outcome (HACAT [2]) inactive [at 17.4 µM] | Potency (C33A) | Potency (CAOV3) | outcome (CASKI) | Potency (Es-2) | Potency (HeLa) | Potency (Hek293T) | Potency (JEG-3) | Potency (OV90)

COc1cc(/C=C/C(=O)OC[C@H]2O[C@@H](OC3OC=C(C(=O)O)C4C(O)CC(C)(O)C34)[C@H](O)[C@@H](O)[C@@H]2O)cc(OC)c1O (stereo partly drawn)
inactive: max response (CRL-7250) -14.2% | max response (HEK293) -83.6% | outcome (HaCat [1]) | max response (KB-3-1) 9.94% | max response (NIH3T3) 4.03% | outcome (HACAT [2]) inactive [at 17.4 µM] | Potency (C33A) | Potency (CAOV3) | outcome (CASKI) | Potency (Es-2) | Potency (HeLa) | Potency (Hek293T) | Potency (JEG-3) | Potency (OV90)

CC(=O)OC[C@@]12C(=O)C[C@@H](C)[C@]3(C[C@@H](c4ccoc4)OC3=O)[C@H]1CC[C@H](OC(C)=O)[C@]21CO1
inactive: max response (CRL-7250) -3.74% | max response (HEK293) -0.582% | outcome (HaCat [1]) | outcome (KB-3-1) | max response (NIH3T3) -0.126% | outcome (HACAT [2]) inactive [at 17.4 µM] | Potency (C33A) | Potency (CAOV3) | outcome (CASKI) | Potency (Es-2) | Potency (HeLa) | Potency (Hek293T) | Potency (JEG-3) | Potency (OV90)

O=C(O)c1cccc(CN2C(=O)/C(=C(\c3ccccc3)c3ccc(Cl)cc3)c3ccccc32)c1
inactive: max response (CRL-7250) 3.11% | max response (HEK293) -10.4% | outcome (HaCat [1]) | max response (KB-3-1) 5.03% | max response (NIH3T3) -3.22% | outcome (HACAT [2]) | Potency (C33A) | Potency (CAOV3) | outcome (CASKI) | Potency (Es-2) | Potency (HeLa) | Potency (Hek293T) | Potency (JEG-3) | Potency (OV90)

CCOc1nc2c(N)ncnc2n1CC
inactive: outcome (CRL-7250) | max response (HEK293) 3.9% | outcome (HaCat [1]) | max response (KB-3-1) 5.09% | max response (NIH3T3) 3.41% | outcome (HACAT [2]) | Potency (C33A) | Potency (CAOV3) | outcome (CASKI) | Potency (Es-2) | Potency (HeLa) | Potency (Hek293T) | Potency (JEG-3) | Potency (OV90)

CC1=CC(=O)CC(C)(C)C1CO[C@@H]1O[C@H](CO)[C@@H](O)[C@H](O)[C@H]1O (stereo partly drawn)
inactive: max response (CRL-7250) -5.79% | max response (HEK293) -1.36% | outcome (HaCat [1]) | max response (KB-3-1) 7.69% | max response (NIH3T3) -1.71% | outcome (HACAT [2]) | Potency (C33A) | Potency (CAOV3) | outcome (CASKI) | Potency (Es-2) | Potency (HeLa) | Potency (Hek293T) | Potency (JEG-3) | Potency (OV90)

CC(C)(O)/C=C/C(=O)[C@](C)(O)[C@H]1[C@H](O)C[C@@]2(C)[C@@H]3CC=C4[C@@H](C=C(O[C@@H]5O[C@H](CO)[C@@H](O)[C@H](O)[C@H]5O)C(=O)C4(C)C)[C@]3(C)C(=O)C[C@]12C
inactive: max response (CRL-7250) -3.34% | max response (HEK293) -7.75% | outcome (HaCat [1]) | max response (KB-3-1) 0.874% | max response (NIH3T3) 1.79% | outcome (HACAT [2]) inactive [at 17.4 µM] | Potency (C33A) | Potency (CAOV3) | outcome (CASKI) | Potency (Es-2) | Potency (HeLa) | Potency (Hek293T) | Potency (JEG-3) | Potency (OV90)

C[C@@H]1O[C@@H](O[C@H]2[C@H](OC(=O)[C@]34CCC(C)(C)C[C@H]3C3=CCC5[C@@]6(C)CC[C@H](O[C@@H]7O[C@H](CO[C@@H]8OC[C@H](O)[C@H](O)[C@H]8O)[C@@H](O)[C@H](O)[C@H]7O)C(C)(C)C6CC[C@@]5(C)[C@]3(C)C[C@H]4O)OC[C@@H](O)[C@@H]2O)[C@H](O)[C@H](O[C@@H]2OC[C@](O)(CO)[C@H]2O)[C@H]1O[C@@H]1OC[C@H](O)[C@H](O[C@@H]2OC[C@@H](O)[C@H](O)[C@H]2O)[C@H]1O (stereo partly drawn)
inactive: outcome (CRL-7250) | max response (HEK293) -12.4% | outcome (HaCat [1]) | max response (KB-3-1) 6% | max response (NIH3T3) -2.23% | outcome (HACAT [2]) inactive [at 9.27 µM] | activity change, negative = cytotoxicity (C33A) -0.179% [at 6.55 µM] | activity change, negative = cytotoxicity (CAOV3) 23.4% [at 6.55 µM] | activity change, negative = cytotoxicity (CASKI) 9.95% [at 6.55 µM] | activity change, negative = cytotoxicity (Es-2) 8.45% [at 6.55 µM] | activity change, negative = cytotoxicity (HeLa) 22.1% [at 6.55 µM] | activity change, negative = cytotoxicity (Hek293T) 8.51% [at 6.55 µM] | activity change, negative = cytotoxicity (JEG-3) -2.51% [at 6.55 µM] | activity change, negative = cytotoxicity (OV90) -11.9% [at 6.55 µM]
